In PubChem BioAssay AID2284351 (EPA ToxCast):
Activity calls are given as the source filed them. How the source made its calls: active means hit-call score of the fitted dose curve at least 0.9, where 1 is the maximum; inactive means score below 0.9.

molecular target: Peroxisome proliferator-activated receptor gamma (Homo sapiens) (UniProt P37231); test: ATG_hPPARg_EcoTox2: Attagene TRANS-FACTORIAL EcoTox-2 HepG2 Assay for human Peroxisome Proliferator-activated Receptor gamma (PPARg)
Procedure: ATG_EcoTox2 is a cell-based, multiplexed assay created by modifying the existing Attagene TRANS-FACTORIAL system to include a panel of nuclear receptors from some or all the following species: human (Homo sapiens), african clawed frog (Xenopus laevis), rainbow trout (Oncorhynchus mykiss), japanese medaka (Oryzias latipes), and zebrafish (Danio rerio). The ECOTOX2-FACTORIAL format uses HepG2, a human liver cell line, with measurements taken at 24 hours after chemical dosing in a 24-well plate. ATG_hPPARg_EcoTox2 is one of 29 assay components calculated in the ATG_EcoTox2 assay. It is designed to make measurements of mRNA induction, a form of inducible reporter, as detected with fluorescence intensity signals by Reverse transcription polymerase chain reaction (RT-PCR) and Capillary electrophoresis technology.The assay endpoint ATG_hPPARg_EcoTox2 was analyzed in the positive analysis fitting direction relative to DMSO as the negative control and baseline of activity. Using a type of inducible reporter, measures of mRNA for gain-of-signal activity can be used to understand the reporter gene at the transcription factor-level as they relate to the gene PPARg. Furthermore, this assay endpoint can be referred to as a primary readout, because this assay has produced multiple assay endpoints where this one serves a reporter gene function. To generalize the intended target to other relatable targets, this assay endpoint is annotated to the nuclear receptor intended target family, where the subfamily is non-steroidal.
Human liver HepG2 cells are transiently transfected with multiple reporter transcription units (MRTUs) in 6-well plates using FuGene 6 reagent (Roche; 3 ml FuGene/1 mg DNA). The MRTU constructs are regulated by a cis-regulating element (promoter). Each RTU expresses a GAL4-UAS that regulates the transcription of a nearby target reporter gene sequence. A major difference between the CIS and TRANS system is that in CIS activities of endogenous TFs are measured, whereas the TRANS assay evaluates changes in activities of exogenous, chimeric NR-Gal4 proteins. […] At the end of 24 hour incubation, total RNA was isolated using TriZol reagent (Invitrogen). The isolated RNA is then reverse-transcribed using oligo(dT) primer and Mo-MLV reverse transcriptase (Invitrogen) with DNAse I (Ambion) treatment for 30 min. The one-tenth of the produced cDNA was amplified by PCR using Taq DNA polymerase (Invitrogen) and two reporter sequence-specific primers. The PCR products were fluorescently labeled by primer extension with 6-arboxyfluorescein (6-FAM) 5'-labeled reporter sequence-specific primer (2 min at 95 C, 20 s at 68 C and 10 min at 72 C) and these products were digested with 5U of HpaI (New England Biolabs) for 2h at 37 C. The fragments were purified using Qiaquick PCR columns (Qiagen), analyzed on an ABI 3130xL genetic analyzer (Applied Biosystems) with peak positions identified by using a set of X-rhodamine (ROX)-labeled MapMarker1000 molecular weight standards (BioVentures). The raw capillary electrophoresis data was processed using Attagraph software (Attagene).

Peroxisome proliferator-activated receptor gamma (Homo sapiens), sequence (P37231 whole entry, looked up): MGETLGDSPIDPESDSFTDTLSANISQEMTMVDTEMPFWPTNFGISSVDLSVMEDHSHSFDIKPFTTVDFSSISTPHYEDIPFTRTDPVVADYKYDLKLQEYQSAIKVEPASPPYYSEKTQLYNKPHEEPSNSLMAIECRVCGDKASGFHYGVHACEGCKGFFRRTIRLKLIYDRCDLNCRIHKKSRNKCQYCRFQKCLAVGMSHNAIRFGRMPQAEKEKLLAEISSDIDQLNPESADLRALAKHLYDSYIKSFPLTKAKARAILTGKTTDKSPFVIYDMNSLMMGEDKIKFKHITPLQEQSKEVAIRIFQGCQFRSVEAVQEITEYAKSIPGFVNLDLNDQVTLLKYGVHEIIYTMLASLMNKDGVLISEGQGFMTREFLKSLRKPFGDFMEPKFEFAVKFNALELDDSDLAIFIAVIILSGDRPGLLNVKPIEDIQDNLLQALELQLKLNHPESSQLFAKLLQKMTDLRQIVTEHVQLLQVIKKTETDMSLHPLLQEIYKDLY

**Q.** For C[C@]12C=CC(=O)C=C1CC[C@@H]1[C@@H]2C(=O)C[C@@]2(C)[C@H]1CC[C@]2(O)C(=O)CO, which outcome is on record?
**A.** inactive

**Q.** C=C(c1ccc(C(=O)O)cc1)c1cc2c(cc1C)C(C)(C)CCC2(C)C was tested. Which AC50 did it give?
**A.** 1.1 µM (active)

**Q.** For Cc1nc(-c2ccc(C(F)(F)F)cc2)sc1C(=O)NCc1ccc(OC(C)(C)C(=O)O)cc1, which AC50 is on record?
**A.** 1.29 µM (active)

**Q.** For CC(C)(Oc1ccc(Cl)cc1)C(=O)O, which AC50 is on record?
**A.** 80.6 µM (active)

**Q.** C[C@@H]1C[C@H]2[C@@H]3CCC4=CC(=O)C=C[C@]4(C)[C@@]3(F)[C@@H](O)C[C@]2(C)[C@@]1(O)C(=O)COP(=O)(O)O was tested. Which outcome did it give?
**A.** inactive

**Q.** CC(C)(Oc1ccc(C2CC2(Cl)Cl)cc1)C(=O)O (configuration not stated) was tested. Which AC50 did it give?
**A.** 37.3 µM (active)

**Q.** Which AC50 does the source give for CC(C)(Oc1ccc(CCNC(=O)c2ccc(Cl)cc2)cc1)C(=O)O here?
**A.** 14 µM (active)
